Results with a measured potency or affinity are listed apart. Inconclusive results are not listed. Calls of active or inactive are those of the source. Unless noted, how the calls were made is not given here.
Key:
[1] = cytotoxicity in PAX8-dependent RMG-1 cells, dose response, cell-based, cherry-pick (AID 687029;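 active means signal drop whose fitted half-maximal concentration is at most twice the top valid dose, in every test run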;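 further: cells exposed to compound for 96 hours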)
[2] = cytotoxicity in IOSE-T80 ovarian epithelial cells, dose response, selectivity assay for PAX8 inhibitor project, cell-based, cherry-pick (AID 687032;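 active means fitted half-maximal concentration for viability loss no higher than twice the top valid dose, in every repeat run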;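 further: cells exposed to compound for 96 h before reading; 0% = neutral control wells and -100% = 2 µM mitoxantrone kill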)
[3] = inhibitors of CMV-promoter luciferase reporter, dose response, counter-screen for Pax8 inhibitor project, cell-based, HEK293, luminescence, dry powder (AID 743020;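 active means signal-lowering compounds whose fitted half-maximal concentration is at or below twice the top tested dose in every run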;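 further: HEK293 cells stably expressing the CMV luciferase reporter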)
[4] = non-specific cell cytotoxicity, dose response, cytotoxicity control for PAX8 inhibitor project, plate reader, dry powder samples (AID 743021)
[5] = IGROV1 ovarian cancer cell cytotoxicity, dose response, PAX8 inhibitor project, plate reader, dry powder samples (AID 743043);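 further: more negative means fewer viable cells or more cytotoxicity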
[6] = IOSE-T80 ovarian epithelial cell cytotoxicity, dose response, cytotoxicity control for PAX8 inhibitor project, plate reader, dry powder samples (AID 743045);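 further: 0% = neutral control median and -100% = positive control median; more negative values mean more cell killing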
[7] = A2780 ovarian cancer cell cytotoxicity, dose response, cytotoxicity control, plate reader, dry powder samples (AID 743046);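 further: 0% = neutral control wells and -100% = cytotoxic reference compound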
[8] = cytotoxicity in OVCAR8 ovarian cancer cells, dose response, PAX8 project, cell-based, plate reader, dry powder samples (AID 743197)
[9] = NIH:OVCAR-3 ovarian cancer cell cytotoxicity, dose response, PAX8 inhibitor project, plate reader, dry powder samples (AID 743044); settings: max activity: at 35 µM, stronger effect = lower value unless noted

Measured: max activity

Cc1cccc(S(=O)(=O)N2CC[C@@H]3[C@H](CO)N(C)c4ccc(-c5ccc(C#N)cc5)cc4[C@@H]32)c1
inactive: [1] | [2] | [3] | [4] | [5] | [6] | [7] | [8]

C[C@@H]1CN([C@H](C)CO)C(=O)c2cc(NS(=O)(=O)c3cccs3)ccc2O[C@@H](C)CCCCO[C@H]1CN(C)Cc1ccc(Cl)c(Cl)c1
inactive: [1] | [2] | [3] | [4] | [5] | [6] | [7] | [8]

C[C@@H]1CN([C@H](C)CO)C(=O)c2cc(NS(=O)(=O)c3ccc(Cl)cc3)ccc2O[C@@H](C)CCCCO[C@@H]1CN(C)Cc1ccc(Cl)c(Cl)c1
inactive: [1] | [2] | [3] | [4] | [5] | [6] | [8]

C[C@@H]1CN([C@@H](C)CO)C(=O)c2cc(NC(=O)Nc3ccc(C(F)(F)F)cc3)ccc2O[C@@H](C)CCCCO[C@@H]1CN(C)Cc1ccncc1
inactive: [1] | [2] | [3] | [4] | [9] 59.3% [at 2.1 µM, stronger effect = lower value] | [6] | [7] | [8]

COc1ccc(NC(=O)N2CCCCN3[C@H](CO)[C@H](c4ccc(C#Cc5ccccc5)cc4)[C@H]3C2)cc1
inactive: [1] | [2] | [3] | [4] | [9] -17.7% | [6] | [7] | [8]

C[C@H]1CN([C@@H](C)CO)C(=O)c2c(c3ccccc3n2C)-c2ccccc2CO[C@@H]1CN(C)Cc1cccc(C(F)(F)F)c1
inactive: [1] | [2] | [3] | [4] | [9] 14.4% [at 0.26 µM, stronger effect = lower value] | [6] | [7]

C[C@@H]1CCCCO[C@@H](CN(C)Cc2ccc(C(F)(F)F)cc2)[C@H](C)CN([C@@H](C)CO)C(=O)c2cc(NS(=O)(=O)c3ccc(F)cc3)ccc2O1
inactive: [1] | [2] | [3] | [4] | [9] -6.08% | [6] | [7]

C[C@@H]1CN([C@H](C)CO)C(=O)c2cc(NS(=O)(=O)c3ccccc3)ccc2O[C@@H](C)CCCCO[C@@H]1CN(C)Cc1ccc(Cl)c(Cl)c1
inactive: [1] | [2] | [3] | [4] | [9] -20% [at 9 µM, stronger effect = lower value] | [6] | [7]

C[C@H](CO)N1C[C@H](C)[C@@H](CN(C)Cc2ccc(Oc3ccccc3)cc2)Oc2ccc(NS(=O)(=O)c3ccc(F)cc3)cc2CC1=O
inactive: [1] | [2] | [3] | [4] | [9] -23.5% [at 4.2 µM, stronger effect = lower value] | [6] | [7]

O=C(C[C@H]1CC[C@@H]2[C@H](COC[C@H](O)CN2S(=O)(=O)c2cccc(F)c2)O1)Nc1ccc(-c2ccccc2)cc1
inactive: [1] | [2] | [3] | [4] | [9] 27.1% [at 0.5 µM, stronger effect = lower value] | [6] | [7]

O=C(C[C@@H]1CC[C@@H]2[C@H](COC[C@H](O)CN2S(=O)(=O)c2ccccc2Cl)O1)N1CCC(Cc2ccccc2)CC1
inactive: [1] | [2] | [3] | [4] | [9] -15.3% | [7]
